Screens from PubChem BioAssay.
DRD3 antagonist – antagonists of human D3 dopamine receptor; 2.5% of 360,000 active; max response, negative = inhibition, %; D3R cells, DiscoveRx beta-arrestin luminescence, antagonist mode; active compounds read low; in the data active means max response below about -50%; inconclusive means no clear call, values can overlap the other calls; further: on the % scale 0 is the no-effect control and ±100 the full control effect
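Cells expressing the human receptor were seeded at 1500 cells/well, incubated overnight at 37 degrees C in 5% CO2, then exposed to library compounds with dopamine controls for 90 minutes at 37 degrees C before luminescent detection.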
CBFb-RUNX1 inh – blocks binding between human CBF-beta and RUNX1; Q01196+Q13951; AlphaScreen CBFb-His/RUNX1-biotin binding, biochemical; Potency, µM (highest dose often 59.8 µM), for the others: at the top dose activity, negative = inhibition, actives largely listed as inhibitors; 230,000 tested, under 10 active; AID 1477; further: % of control where 0% means no effect
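Bead-based AlphaScreen assay; binding partners His-tagged CBF-beta and biotinylated RUNX1 at 30 nM each. Compound exposure 15 min after a 20-min protein preincubation; bead step 90 min; all steps at room temperature.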
DRD3 agonist – activates the human D3 dopamine receptor; P35462; D3R DiscoveRx beta-arrestin cells, luminescence, 90 min; max activation, %; 0.58% of 410,000 active; AID 652048; in the data active means max activation above about 30%; further: 0% is about no effect
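Agonist-mode cell screen: cells plated at 1500/well and incubated overnight at 37 °C, then exposed to library compounds for 90 min at 37 °C. Detection reagent was added for 30–60 min at room temperature, and luminescence was read.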
PTHR1 agonist – agonists of human PTHR1 parathyroid hormone receptor | Q03431 | HEK293 GP2 PTHR1 cells, GloSensor cAMP luminescence, 1 h | Potency, µM (doses to about 115 µM), inactives show top-dose activation, usual class: activators | 0.075% of 410,000 active | AID 743266; further: potency means the concentration at half of the fitted maximal effect; nearly all actives have a fitted effect of over 55% in size
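HEK-293-derived GP2 cells expressing PTHR1 and a GloSensor cAMP reporter, 3,000/well, plated overnight, given luciferin plus IBMX (each 0.5 mM as added) for 1 h at 37 °C, then compound for 1 h at 37 °C. Luminescence was read after 15 min at room temperature.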
Integrin act MD – activates integrin-mediated alleviation for muscular dystrophy; 0.064% of 350,000 active; alpha7betagal myoblasts, beta-gal FDG fluorescence, 48 h; Potency, µM (series often up to 38.3 µM), for inactives: at the top dose activation, actives largely listed as activators;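 further: potency means the concentration at half of the fitted maximal effect; 100% = response of the positive control SU9516; nearly all actives have a fitted effect of over 60% in size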
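alpha7betagal+/- myoblasts (passage 13, 250/well) treated 48 h at 37C with compounds at 1:260 dilution of DMSO stock. Lysed, then beta-galactosidase activity read as FDG fluorescence (ex 480/em 540) after 30 min, with pre-read for autofluorescence.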
MBNL1-CUG inh – inhibitors of human MBNL1 binding to CUG repeat RNA | Q9NR56 | TR-FRET MBNL1-His/biotin-(CUG)12 binding, 665/545 ratio | Potency, µM (top dose mostly 57.5 µM), inactives show at the top dose activity change, negative = inhibition, actives largely listed as inhibitors | 0.036% of 280,000 active | AID 2675; active means well fitted inhibition curve with a large enough effect in the signal ratio, with a control signal flat, not every such curve was filed as active; inconclusive means small, poorly fitted or top-dose-only effect, or effect the other way, or a change in a side signal; inactive means no such curve, though single readings can be large or run the other way; the % refers to the signal ratio; further: potency means the concentration at half of the fitted maximal effect; on the % scale 0 is the no-effect control and ±100 the full control effect
Target sequence (Q9NR56 whole entry, looked up): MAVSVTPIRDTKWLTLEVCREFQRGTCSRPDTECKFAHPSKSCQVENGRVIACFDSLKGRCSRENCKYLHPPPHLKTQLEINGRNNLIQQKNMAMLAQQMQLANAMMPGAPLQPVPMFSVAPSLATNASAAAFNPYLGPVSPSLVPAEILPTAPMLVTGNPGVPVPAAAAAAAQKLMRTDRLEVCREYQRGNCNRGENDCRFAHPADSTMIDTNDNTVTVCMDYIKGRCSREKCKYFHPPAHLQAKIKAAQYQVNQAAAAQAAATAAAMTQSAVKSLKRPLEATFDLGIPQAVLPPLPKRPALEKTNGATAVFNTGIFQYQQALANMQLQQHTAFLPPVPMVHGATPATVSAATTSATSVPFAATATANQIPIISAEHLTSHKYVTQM
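Inhibition of protein-RNA binding appears as loss of TR-FRET between terbium anti-His antibody on MBNL1-His and streptavidin-XL665 on biotin-(CUG)12. Activity is normalized to buffer-only and uninhibited-complex controls.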
Numbers without * were called inactive; i = inactive; ? = inconclusive; nt = no result given; [ ] = dose if it differs, or a comment. An excerpt weighted towards active compounds, which were near 2.8% of everything screened. Unless noted, the call rests on the fitted dose curve; in most records, active means well fitted curve in the direction sought with a large enough effect; inconclusive means small, poorly fitted or top-dose-only effect, or another doubt; inactive means no such curve, though single readings can be large; an effect the other way counts as inactive or inconclusive.

SMILES | DRD3 antagonist | CBFb-RUNX1 inh | DRD3 agonist | PTHR1 agonist | Integrin act MD | MBNL1-CUG inh
COc1cccc(C(C)(O)c2nc(-c3ccccc3C)cs2)c1 (stereo not drawn) | 12 | nt | 2 | -45% | nt | nt
COc1cc(/C=N/NC(=O)Cc2ccccc2)cc([N+](=O)[O-])c1O | -56* | nt | -7 | i | 9% | ?
Cn1cccc1/C=N/NC(=O)Cn1cnc2ccccc21 | -75* | -9% | 3 | i | 6% | -10%
CSc1nc2n(n1)C(c1cc(Br)ccc1F)C(C(=O)N(C)C)=C(C)N2 (stereo not drawn) | -70* | 1% | 2 | i | -4% | -2%
Cc1ccc(Nc2nc(N)nc(CN3CCN(Cc4ccc5c(c4)OCO5)CC3)n2)cc1Cl | ? | -10% | -8 | -18% | -70% | -14%
O=C(CCN1C(=O)c2ccccc2S1(=O)=O)N1CCN(c2ccc(F)cc2)CC1 | 0 | nt | 0 | -12% | -5% | nt
O=C(O)C1=CCC(c2ccc(Cl)c(Cl)c2)N(S(=O)(=O)c2ccc(F)cc2)C1c1cccc(F)c1 (stereo not drawn) | ? | nt | -6 | i | nt | nt
COc1cccc(CNc2nc3cc(-c4ccccc4)sc3c(=O)n2C)c1 | 13 | nt | 10 | -12% | nt | nt
O=C(O)c1ccc2c(c1Nc1ccccc1)C(=O)c1ccccc1C2=O | -56* | -1% | -14 | -27% | 0% | ?
Cn1cc(S(=O)(=O)c2ccccc2)n(C)c1=O | 8 | -4% | 8 | i | 20% | 1%
Cc1cc(C)c2c(CN3CCCCC3)cc(=O)oc2c1 | 4 | nt | 2 | 0% | 10% | 5%
O=C(CCn1c(=O)oc2ccccc21)NCCCN1CCN(c2ccc(F)cc2)CC1 | -52* | 8% | 1 | i | 5% | -9%
COc1ccc(CSCC(=O)Nc2ccccc2)cc1[N+](=O)[O-] | 0 | nt | 2 | i | 7% | ?
CCOc1ccc(CCN2C(=O)C(=O)N([C@@H](Cc3ccccc3)CN3CCC[C@H]3CN3C(=O)C(=O)NC[C@@H]3Cc3ccccc3)C[C@@H]2Cc2ccccc2)cc1 | ? | nt | -14 | -56% | nt | nt
CCOc1ccc2c(c1)-c1c(ssc1=S)C(C)(C)N2C | -52* | nt | 0 | i | -34% | ?
Nc1ccc(C(=O)N/N=C\c2cc(N=Nc3cccc4ccccc34)ccc2O)cc1 | -95* | -24% | -3 | i | -39% | 12%
CC(C)C(=O)Nc1cccc(COc2cccc(CN(Cc3ccccc3)C(=O)OC(C)(C)C)c2)c1 | 73 | nt | -6 | -12% | -17% | nt
Cc1cc(OCC(=O)NC(C)C)cc(C)c1Cl | -10 | 6% | 12 | i | 26% | 1%
CCCCCCN1C[C@H](O)[C@@H](n2cc(C3CC3)nn2)C[C@@H]1c1ccccc1 | 16 | nt | 4 | -17% | 20% | nt
CCOc1ccc(NC(=O)c2cccc(OC(=S)N3CCC(C)CC3)c2)cc1 | 15 | 2% | -2 | i | -33% | -3%
CC(C)[C@@H](C)/C=C/[C@@H](C)[C@H]1CC[C@H]2/C(=C/C=C3\C[C@@H](O)CC[C@@H]3C)CCC[C@]12C | nt | nt | -8 | nt | nt | nt
COCCCNCCCOc1ccc(Cl)cc1Br | ? | -1% | -7 | ? | -69% | 11%
CN(CC(=O)N1CCN(Cc2ccccc2)CC1)C(=O)Cc1cccc2ccccc12 | -6 | nt | -16 | -36% | -14% | nt
CC(C)OC(=O)c1cc(NC(=S)Nc2ccc([N+](=O)[O-])cc2)cc(C(=O)OC(C)C)c1 | -63* | 1% | 3 | -14%[57.5 µM] | -62% | ?
CC[C@]1(C(=O)OC)[C@H]2C(=O)N(C)C(=O)[C@H]2[C@H]2CN=C(SC)N21 | 9 | nt | 3 | i | 11% | nt
SMILES | DRD3 antagonist | CBFb-RUNX1 inh | DRD3 agonist | PTHR1 agonist | Integrin act MD | MBNL1-CUG inh
Cc1[nH]n(-c2ccccc2)c(=O)c1C=Nc1cccc2cccnc12 | -87* | -7% | -20 | i | 2% | nt
CS(=O)(=O)c1ccc(C(=O)OCC(=O)NC23CC4CC(CC(C4)C2)C3)cc1[N+](=O)[O-] | -58* | -9% | -11 | i | -52% | 26%
C/C=C/c1cccc(-c2nc(C(=O)N3CCCCC3)cc3c2[C@@H](CCO)N(C(=O)NC(C)C)C3)c1 | -2 | nt | -10 | -17% | nt | nt
O=C(O)c1ccc2c(c1)C(=O)N([C@@H](Cc1ccc(O)cc1)C(=O)O)C2=O | nt | 2% | nt | nt | nt | nt
Cc1nc([N+](=O)[O-])c(Br)n1CC(=O)c1ccc(Cl)cc1 | -29 | -3% | -2 | -30% | 1% | 12%
Cc1ccc(Cn2nnnc2CN2CCC(NC(=O)c3ccc(Br)cc3)CC2)cc1 | -65* | -3% | 1 | -10% | 6% | 0%
O=C(Nc1ccc(F)cc1)C(c1ccccc1OC(F)(F)F)N1CCN(c2cccc(C(F)(F)F)n2)CC1 (stereo not drawn) | -55* | nt | -10 | 5% | nt | nt
COc1ccccc1N1CCN(CCCN=C2CC(=O)N(C)C(=O)N2C)CC1 | -56* | nt | -62 | -37% | nt | nt
COc1ccc(-c2nc(-c3ccc(NC(=O)c4ccncc4)cc3)no2)cc1OC | 70 | 6% | 50* | -92% | -15% | 4%
CC1(C)CC(=O)C([N+](=O)[O-])=C(NCCCC(=O)O)C1 | -8 | 5% | 15 | -2% | -4% | -26%
Cc1cc(Sc2ncnc(N)c2[N+](=O)[O-])ncn1 | -71* | -1% | -27 | -51% | -63% | ?
Cc1ccc(Nc2nc(=O)c3cccnc3s2)cc1 | -102* | 1% | -15 | i | 4% | -6%
C=C1C(=O)O[C@@H]2[C@H]1[C@@H](OC(=O)/C(C)=C/C)C/C(C)=C\C(=O)/C=C(\C)[C@@H]2O | -52* | 2% | -35 | -32% | -41% | -7%
Cc1ccc(CNC(=O)c2ccc(Cn3nc(C)c(Cl)c3C)o2)cc1 | -53* | 1% | -12 | -12%[57.5 µM] | 28% | 2%
COc1cc(C(=O)/C=C/c2cccnc2)c([N+](=O)[O-])cc1OC | -73* | nt | 0 | -43% | -33% | nt
O=C(CSc1nncn1-c1ccccc1)Nc1ccccc1 | -23 | nt | -10 | -19% | -16% | 3%
Cn1c(=O)cc(SCC(=O)NCCCN2CCN(c3ccc(F)cc3)CC2)c2ccccc21 | -69* | 4% | -7 | -11%[57.5 µM] | 1% | -2%
CC(C)(C)NC(=O)C(c1ccncc1)N(C(=O)Cn1nnc(-c2ccc(F)cc2)n1)c1cccc(F)c1 (stereo not drawn) | -17 | 4% | -2 | 10µM* | -8% | -4%
O=C(c1ccc(Cl)c(S(=O)(=O)Nc2ccc(F)cc2)c1)N1CCN(c2ccccn2)CC1 | 33 | -3% | 38* | i | -12% | 0%
COc1ccc(S(=O)(=O)N(CCN2CCOCC2)Cc2cc(OC)ccc2OC)cc1 | -27 | -6% | 0 | i | -20% | -3%
